Inconclusive results are not listed. Activity calls are given as the source filed them. Unless noted, the call rests on the fitted dose curve; in most records, active means well fitted curve in the direction sought with a large enough effect; inconclusive means small, poorly fitted or top-dose-only effect, or another doubt; inactive means no such curve, though single readings can be large; an effect the other way counts as inactive or inconclusive.
Assays:
[1] = AP1 Signaling Pathway (AID 357; active means well fitted curve in either direction with a large enough effect, not every such curve was filed as active;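 further: ME-180 reporter cells stimulated with EGF at its EC50 level; on the % scale 0 is the no-effect control and ±100 the full control effect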); details: ME-180 AP-1-bla reporter, EGF-induced, beta-lactamase ratio, 5 h; at 38 µM (top of the series)
Summary of the method: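 AP-1-bla ME-180 cells, Opti-MEM + 0.5% dialyzed FBS, plated overnight 37 °C. Cpd titration + EC50 EGF, 5 h 37 °C. CCF4 2.5 h RT; ex 405, em 460/530 ratio → %activity, AC50.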

[2] = biological target: Cytochrome P450 1A2 (Homo sapiens) (UniProt P05177); test: p450-cyp1a2 (AID 410; calls by dose curve; further: potency means the concentration at half of the fitted maximal effect)
Summary of the method: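 Luminescent demethylation readout: Luciferin-ME (100uM, equal to Km) turned over by 20nM CYP1A2 for 60 min at room temperature after NADPH regeneration addition, following 10 min compound preincubation. Normalization used 57 uM furafylline as full inhibition.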

[3] = NFAT Signaling Pathway (AID 444; active means well fitted curve in either direction with a large enough effect, not every such curve was filed as active;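 further: carbachol stimulus at about its EC50 of 1 µM final; on the % scale 0 is the no-effect control and ±100 the full control effect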); details: Jurkat NFAT-bla M1, carbachol, beta-lactamase ratio, 5 h; at 38 µM (top of the series)
Summary of the method: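 Read-out: CCF4 FRET ratio (460 nm/530 nm) after 1 h RT dye loading, used for %activity and AC50 from titration series. Cells: Jurkat NFAT-β-lactamase/M1 line, treated with compound plus 1 uM carbachol for 5 h, 37 °C.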

[4] = Stat Signaling Pathway (AID 446; active means well fitted curve in either direction with a large enough effect, not every such curve was filed as active;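 further: ME-180 cervical cancer cells given 40 pM IL-6 alongside compound; SIE-controlled beta-lactamase reporter measured as 460/530 nm FRET emission ratio; on the % scale 0 is the no-effect control and ±100 the full control effect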); details: ME-180 (cervical carcinoma) SIE beta-lactamase reporter, IL-6 stimulated, 5 h; at 38 µM (top of the series)
Summary of the method: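 Emission at 460 and 530 nm (excitation 405 nm) reports SIE-controlled beta-lactamase in ME-180 cells. Cells received compound with 40 pM IL-6 for 5 hrs at 37 C; data scaled between 300 pM IL-6 and 125 nM JAK-inhibitor controls.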

[5] = biological target: Glucocorticoid receptor (Homo sapiens) (UniProt P04150); test: GR-GFP Redistribution (AID 450;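 active means compounds whose dose series gives a full or clear partial fitted curve of increased nuclear translocation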; further: potency means the concentration at half of the fitted maximal effect); details: U2OS GR-GFP nuclear translocation, laser cytometry, 2 h
[6] = biological target: Glucocorticoid receptor (Homo sapiens) (UniProt P04150); test: GR-EFC Redistribution (AID 451; calls by dose curve; further: potency means the concentration at half of the fitted maximal effect); details: CHO-K1 GR-EFC translocation, beta-gal luminescence, 2 h
Summary of the method: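 Translocation of GR-ED fusion to nuclear EA restores b-gal, read by luminescence after 1 h room-temperature detection. Engineered CHO-K1 biosensor cells, 1,000/well, exposed 2 h at 37 C to titrations up to 46 uM final.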

[7] = biological target: Mitogen-activated protein kinase 10 (Mus musculus) (UniProt Q61831); test: JNK3 AlphaScreen Assay (AID 530; active means well fitted curve in either direction with a large enough effect, not every such curve was filed as active;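 further: kinase came from lysate of stimulated human HepG2 cells; signal reports phosphorylation of biotinylated GST-cJun 1-79 at Ser73 with 10 µM ATP; on the % scale 0 is the no-effect control and ±100 the full control effect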)
Summary of the method: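 qHTS titrations with 15 min compound pre-incubation before adding ATP (10 uM final). Read-out: AlphaScreen of Ser73-phosphorylated biotin-GST-cJun using HepG2 lysate JNK3 activated by IL-1β and TNFα.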

[8] = biological target: 3',5'-cyclic-AMP phosphodiesterase 4B (Homo sapiens) (UniProt Q07343); test: qHTS Assay for Inhibitors of PDE-IV (AID 607; active means well fitted activation curve with a large enough effect in the main read-out, with a control signal flat, not every such curve was filed as active; further: % of control where 0% means no effect)
Summary of the method: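 The readout is membrane depolarisation from a cAMP-sensing CNG channel, detected with a potential dye at ex 535/em 590. Cells were HEK293-derived (endogenous PDE-IV) at 1000 cells/well, titrated up to 22.9 uM final.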

[9] = biological target: Guanine nucleotide-binding protein G(i) subunit alpha-1 (Homo sapiens) (UniProt P63096); test: qHTS Assay for Inhibitors of RGS12 GoLoco Motif Activity (Green Fluorophore) (AID 879);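 further: 0% = labeled peptide with Gαi1 and full inhibition = labeled peptide alone without protein; negative values mean loss of peptide binding seen as reduced polarization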
Summary of the method: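 A drop in FITC polarization marked displacement of the FITC-tagged RGS12 GoLoco peptide (10 nM) from Gαi1 (50 nM). Compounds were incubated 10 min at room temperature in Tris pH 7.5 buffer containing 150 mM NaCl, 0.1 mM GDP and 0.05% NP40; unlabeled peptide titration served as control.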

[10] = biological target: Cytochrome P450 3A4 (Homo sapiens) (UniProt P08684); test: qHTS Assay for Activators of Cytochrome P450 3A4 (AID 885); further: nearly all actives have a fitted effect of over 65% in size
Summary of the method: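 Activators are scored by enhanced luminescence from CYP3A4 conversion of luciferin-PPXE (25uM, equal to KM) to luciferin, after 60 min at RT with an NADPH-regenerating system.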

[11] = biological target: Muscarinic acetylcholine receptor M1 (Rattus norvegicus) (UniProt P08482); test: qHTS Assay for Antagonists of Acetylcholine Muscarinic M1 Receptor: Kinetic Measurement of Intracellular Calcium Response (AID 943);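 further: Fluo-4 calcium signal as peak divided by basal fluorescence over 4 min; nearly all actives have a fitted effect of over 75% in size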
Summary of the method: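 Antagonism measured as reduction of carbachol-evoked (EC80, 100 nM final) calcium flux in rat M1-CHO cells after 10 min compound exposure. Fluo-4 signal read kinetically; ratio of maximal to basal fluorescence.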

[12] = biological target: Muscarinic acetylcholine receptor M1 (Rattus norvegicus) (UniProt P08482); test: qHTS Assay for Antagonists of Acetylcholine Muscarinic M1 Receptor: Measurement of IP-One Response (AID 944); further: nearly all actives have a fitted effect of over 75% in size
Summary of the method: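 IP1 accumulation measured via TR-FRET between d2-IP1 and Eu-cryptate anti-IP1 antibody after carbachol (200 nM, EC80) stimulation for 30 min; rat M1-transfected CHO cells received compound 10 min before agonist.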

[13] = biological target: Pyruvate kinase (Leishmania mexicana) (UniProt Q27686); test: qHTS Validation Assay for Inhibitors of Leishmania Mexicana Pyruvate Kinase (AID 945);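 further: 0% = DMSO only neutral control wells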
Summary of the method: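 Luminescent ATP detection (PKLight) after a 1 h room-temperature reaction of 0.2 nM LmPYK E451W mutant with 0.5 mM PEP and 0.1 mM ADP at pH 7.2. Activity is normalized to DMSO-only control wells.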

[14] = Validation of Assay for Modulators of Lamin A Splicing (AID 1459; active means well fitted curve in the direction sought with a large enough effect in the signal ratio; the % refers to the signal ratio;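 further: cells exposed to compound for two days before reading; 0% is about no effect; ratio rise marks activators and ratio drop marks inhibitors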)
Summary of the method: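 Splicing correction is reported by an EGFP-containing lamin A minigene in stably transfected S3 HeLa cells, while DsRed2 controls for viability and nonspecific signal. Cells are exposed to compounds for 48 hrs before the GFP over RFP ratio is taken.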

[15] = qHTS Assay for Lipid Storage Modulators (AID 1519; calls by dose curve); details: Drosophila S3 cells, BODIPY lipid droplet/cell ratio, laser cytometry, cells loaded with oleic acid
Summary of the method: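 Cells seeded at 5,000 per well were treated with compounds over a concentration series and loaded with oleic acid (400 uM, as added). Lipid droplet fluorescence (488 nm excitation, 500-530 nm channel) was read by laser-scanning cytometry and normalized to 20 uM Triacsin C.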

[16] = Counterscreen for APE1 Inhibitors: Fluorescent Dye Displacement Validation Assay (AID 1707);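 further: plate controls were ThO with dsDNA and no compound for no effect and ThO without dsDNA for full effect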
Summary of the method: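 Endpoint fluorescence read at 480 nm excitation / 540 nm emission; DNA-binding compounds lower signal by displacing 250 nM Thiazole Orange from 50 nM dsDNA containing a tetrahydrofuran abasic site, Tris-HCl pH7.5 buffer with NaCl and MgCl2.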

[17] = biological target: Endonuclease 4 (Escherichia coli (strain K12)) (UniProt P0A6C1); test: Counterscreen for APE1 Inhibitors: qHTS Validation Assay for Inhibitors of Endonuclease IV (AID 1708); further: on the % scale 0 is the no-effect control and ±100 the full control effect
Summary of the method: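 Incision of a double-stranded 50 nM TAMRA/BHQ-2 abasic substrate was followed kinetically (525/598 nm, reads every 60 s) after 15 min enzyme–compound preincubation with 2 nM EndoIV in pH 7.5 Tris buffer with MgCl2, DTT and Tween-20; concentration-response format.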

[18] = qHTS for differential inhibitors of proliferation of Plasmodium falciparum line 7G8 (AID 1815);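 further: parasite growth measured after three days of incubation; plate controls were vehicle wells for no effect and reference inhibitor wells for full effect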
[19] = qHTS for differential inhibitors of proliferation of Plasmodium falciparum line GB4 (AID 1816); details: Potency: Plasmodium falciparum GB4 proliferation inhibition;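 further: parasite growth measured after 72 h incubation; 0% = vehicle DMSO and -100% = reference inhibitor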
[20] = qHTS for differential inhibitors of proliferation of Plasmodium falciparum line D10 (AID 1877);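 further: parasites grown with compound for 72 h before DNA staining; plate controls were vehicle wells for no effect and reference inhibitor wells for full effect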
[21] = qHTS for differential inhibitors of proliferation of Plasmodium falciparum line Dd2 (AID 1882); details: Potency: Plasmodium falciparum Dd2 proliferation inhibition;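 further: plate controls were DMSO vehicle for no effect and 0.29 µM artemisinin for full effect; nearly all actives have a fitted effect of over 65% in size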
Summary of the method: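 SYBR Green DNA fluorescence (ex 485, em 535 nm) after overnight lysis quantifies parasite growth; compound exposure lasted 72 h at 37 C on infected red cells at 2.5% hematocrit, 0.3% parasitemia (final). Artemisinin 0.29 uM and vehicle wells define normalization.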

[22] = biological target: Ferritin light chain (Equus caballus) (UniProt P02791); test: qHTS Validation Assay for Identification of Novel General Anesthetics (AID 2323); further: on the % scale 0 is the no-effect control and ±100 the full control effect
Summary of the method: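 Apoferritin from horse spleen (10 uM) was mixed with 1-aminoanthracene at 50% saturation in PBS, then compounds were added. After 10 min at room temperature, fluorescence was read (ex 380 nm, em 535 nm) and normalized to free-probe and complex controls.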

[23] = biological target: ATP-dependent DNA helicase Q1 (Homo sapiens) (UniProt P46063); test: qHTS Validation Assay for Inhibitors of RecQ-Like Dna Helicase 1 (RECQ1) (AID 2353);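 further: plate controls were DMSO vehicle for no effect and enzyme-free control for full effect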
Summary of the method: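 RECQ1T1 50 nM; forked duplex (20 bp + 30-nt ss tails) 200 nM, ATP 2 mM final; pH 8.0, 2 mM MgCl2, 2.5 ug/ml poly(dI-dC); 15 min compound preincubation; discontinuous kinetic read over 2 h at RT.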

[24] = biological target: RecQ-like DNA helicase BLM (Homo sapiens) (UniProt P54132); test: qHTS Validation Assay for Inhibitors of Bloom's syndrome helicase (BLM) (AID 2364);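 further: plate controls were DMSO vehicle for no effect and enzyme-free control for full effect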
Summary of the method: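 Forked 20-bp duplex substrate (200 nM, TAMRA/BHQ-2) plus 2 mM ATP added after 15 min compound preincubation with 50 nM enzyme, pH 8.0, poly(dI-dC) 2.5 ug/ml. Strand separation followed by fluorescence (525/598 nm) over 2 h, normalized to enzyme-free and DMSO controls.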

[25] = Validation screen for small molecules that induce DNA re-replication in MCF 10A normal breast cells (AID 463097); further: 0% is about no effect; nearly all actives have a fitted effect of over 60% in size
Summary of the method: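 DNA re-replication was detected as a rise in nuclei with elevated Hoechst fluorescence after a 48 hr compound exposure of MCF 10A cells at 37 C.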

[26] = Quantitative high throughput screen for delayed death inhibitors of the malarial parasite plastid, 96 hour incubation (AID 488745); further: on the % scale 0 is the no-effect control and ±100 the full control effect; nearly all actives have a fitted effect of over 70% in size
Summary of the method: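 Decreased firefly luciferase luminescence indicates inhibited growth of reporter-integrated P. falciparum after two generations (96 h, 37 C, 5% CO2). Infected erythrocytes at 0.1% parasitemia, 2% hematocrit, in Albumax-supplemented RPMI 1640.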

[27] = Quantitative high throughput screen for delayed death inhibitors of the malarial parasite plastid, 48 hour incubation (AID 488752); further: on the % scale 0 is the no-effect control and ±100 the full control effect; nearly all actives have a fitted effect of over 65% in size
Summary of the method: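 One-generation (48 h) growth assay: a decrease in luciferase signal from an integrated reporter in P. falciparum-infected red cells (0.1% parasitemia, 2% hematocrit) after compound exposure at 37 C indicates parasite inhibition.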

[28] = biological target: M-phase phosphoprotein 8 (Homo sapiens) (UniProt Q99549); test: qHTS Validation Assay for Inhibitors for MPP8 Chromodomain Interactions with Methylated Histone Tails (AID 488949);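 further: AlphaScreen signal from MPP8 chromodomain bound to biotinylated H3K9me3 peptide; top concentration of the series differs between compounds; on the % scale 0 is the no-effect control and ±100 the full control effect; nearly all actives have a fitted effect of over 55% in size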
Summary of the method: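 Disruption of the preformed MPP8–trimethyl-H3K9 peptide complex (both 50 nM, 30 min, RT) is measured after 30 min compound exposure, using AlphaScreen proximity beads; aurintricarboxylic acid titration serves as plate control.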

[29] = biological target: Transient receptor potential cation channel subfamily V member 1 (Homo sapiens) (UniProt Q8NER1); test: HTS Assay for Compounds that Act as Enhancers of the Vanilloid Receptor 1 (AID 488979); further: 0% is about no effect
Summary of the method: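 Calcium influx kinetics via Fluo-8 (480/520 nm) in TRPV1-expressing cells, 2000/well cultured overnight at 35.5C. Compound-alone read 3 min (agonist phase), followed by EC20 capsaicin challenge for 2 min (enhancer phase).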

[30] = biological target: Thyrotropin receptor (Homo sapiens) (UniProt P16473); test: qHTS Assay for Antagonists of the Thyroid Stimulating Hormone Receptor (AID 488980); further: 0% is about no effect
Summary of the method: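 Cells expressing human TSHR (HEK293) are dispensed in HBSS/HEPES containing 70 uM RO 20-1724, compound is added, then TSH at EC80 (4 nM final). Antibody in lysis buffer follows, 30 minutes at room temperature before HTRF detection.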

[31] = biological target: Thyrotropin-releasing hormone receptor (Homo sapiens) (UniProt P34981); test: qHTS for Small Molecule Agonists and Allosteric Enhancers of Human TRH Receptor: Validation Screen for Agonists (AID 493127;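 active means calcium activation more than 3 SD above the typical response in the agonist read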;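 further: intracellular calcium rise by fluo-8 fluorescence before TRH EC20 addition; 0% is about no effect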); details: TRH receptor agonist cell assay; at 2 µM; stronger effect = higher value
Summary of the method: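 Compound-evoked intracellular calcium release in fluo-8-loaded TRHR cells, read kinetically on FDSS (Ex 480/Em 530, 1 s/cycle) after 23 nL pintool transfer. Agonist phase preceded 10 nM TRH EC20 addition.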

[32] = biological target: Galactokinase (Homo sapiens) (UniProt P51570); test: qHTS Validation Assay for Inhibitors of Human Galactokinase (GALK) (AID 493189); further: 0% is about no effect
Summary of the method: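 Compounds were pin-transferred into ATP buffer, then GALK-galactose mix was added (final 5 nM enzyme, 100 uM galactose, 35 uM ATP). After 1 h at room temperature, remaining ATP was measured luminescently.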

[33] = Validation screen for small molecules that induce DNA re-replication in SW480 colon adenocarcinoma cells (AID 504364); further: 0% is about no effect
Summary of the method: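 Image-based DNA content read-out: Hoechst stain 40 min, total nuclear fluorescence intensity (ex 405 nm, em 500-530 nm) after 48 h compound exposure of 250 SW480 cells/well at 37 C, 5% CO2, versus DMSO vehicle.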

[34] = test system: Zika virus NS2B-NS3 protease; test: Primary screen GU AMC qHTS for Zika virus inhibitors (AID 1347154);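 further: 0% = no-inhibitor control and -100% = no-enzyme control; nearly all actives have a fitted effect of over 70% in size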
Summary of the method: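 Fluorogenic AMC-substrate cleavage by noncovalent NS2B-NS3 protease complex (25 nM, pH 8.0 Tris buffer with Tween 20) followed for 15 minutes at room temperature (~20% conversion). Percent inhibition from ex340/em450 signal change, fitted by 4-parameter Hill equation.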

[35] = Primary qHTS for small molecule stabilizers of the endoplasmic reticulum resident proteome: Secreted ER Calcium Modulated Protein (SERCaMP) assay (AID 1508630); further: on the % scale 0 is the no-effect control and ±100 the full control effect
Summary of the method: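 The SH-SY5Y reporter protocol was run at 3 concentrations up to 38.3 uM (primary) or 11 concentrations (follow-up): 16 h compound, 100 nM thapsigargin for 4 h, then extracellular luciferase luminescence.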

Chain of Glucocorticoid receptor (Homo sapiens) (P04150 whole entry, looked up, the tested form may be a part): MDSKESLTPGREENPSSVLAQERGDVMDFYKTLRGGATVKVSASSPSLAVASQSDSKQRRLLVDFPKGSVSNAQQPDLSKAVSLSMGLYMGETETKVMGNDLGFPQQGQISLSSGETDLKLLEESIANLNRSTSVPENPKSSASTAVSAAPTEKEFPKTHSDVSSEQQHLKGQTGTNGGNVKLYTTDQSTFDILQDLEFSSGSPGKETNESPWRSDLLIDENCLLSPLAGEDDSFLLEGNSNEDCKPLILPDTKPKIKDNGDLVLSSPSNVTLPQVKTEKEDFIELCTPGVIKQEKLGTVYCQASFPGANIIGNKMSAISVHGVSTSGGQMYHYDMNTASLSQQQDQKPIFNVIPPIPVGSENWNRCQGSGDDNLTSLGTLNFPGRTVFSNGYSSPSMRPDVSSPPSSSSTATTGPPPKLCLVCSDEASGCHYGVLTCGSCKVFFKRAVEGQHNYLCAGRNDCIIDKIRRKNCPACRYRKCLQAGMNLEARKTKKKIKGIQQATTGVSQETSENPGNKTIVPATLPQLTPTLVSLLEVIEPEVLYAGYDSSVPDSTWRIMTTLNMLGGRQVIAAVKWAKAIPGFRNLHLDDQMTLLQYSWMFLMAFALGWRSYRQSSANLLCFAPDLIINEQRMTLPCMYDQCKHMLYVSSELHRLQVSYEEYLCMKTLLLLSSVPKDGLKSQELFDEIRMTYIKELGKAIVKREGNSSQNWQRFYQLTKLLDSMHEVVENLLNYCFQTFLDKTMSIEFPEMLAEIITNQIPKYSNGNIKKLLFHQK
Chain of Muscarinic acetylcholine receptor M1 (Rattus norvegicus) (P08482 whole entry, looked up): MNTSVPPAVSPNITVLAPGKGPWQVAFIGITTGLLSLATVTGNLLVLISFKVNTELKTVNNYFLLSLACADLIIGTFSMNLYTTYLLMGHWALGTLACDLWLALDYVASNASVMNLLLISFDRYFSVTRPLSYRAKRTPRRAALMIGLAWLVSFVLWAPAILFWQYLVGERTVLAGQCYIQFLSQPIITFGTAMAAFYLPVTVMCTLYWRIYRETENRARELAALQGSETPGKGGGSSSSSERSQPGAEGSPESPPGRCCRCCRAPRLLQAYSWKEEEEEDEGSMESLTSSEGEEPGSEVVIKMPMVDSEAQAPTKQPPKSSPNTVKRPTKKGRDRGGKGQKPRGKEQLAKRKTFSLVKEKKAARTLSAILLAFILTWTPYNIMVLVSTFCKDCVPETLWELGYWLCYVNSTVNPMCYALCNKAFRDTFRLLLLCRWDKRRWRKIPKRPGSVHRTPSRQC
Chain of ATP-dependent DNA helicase Q1 (Homo sapiens) (P46063 whole entry, looked up): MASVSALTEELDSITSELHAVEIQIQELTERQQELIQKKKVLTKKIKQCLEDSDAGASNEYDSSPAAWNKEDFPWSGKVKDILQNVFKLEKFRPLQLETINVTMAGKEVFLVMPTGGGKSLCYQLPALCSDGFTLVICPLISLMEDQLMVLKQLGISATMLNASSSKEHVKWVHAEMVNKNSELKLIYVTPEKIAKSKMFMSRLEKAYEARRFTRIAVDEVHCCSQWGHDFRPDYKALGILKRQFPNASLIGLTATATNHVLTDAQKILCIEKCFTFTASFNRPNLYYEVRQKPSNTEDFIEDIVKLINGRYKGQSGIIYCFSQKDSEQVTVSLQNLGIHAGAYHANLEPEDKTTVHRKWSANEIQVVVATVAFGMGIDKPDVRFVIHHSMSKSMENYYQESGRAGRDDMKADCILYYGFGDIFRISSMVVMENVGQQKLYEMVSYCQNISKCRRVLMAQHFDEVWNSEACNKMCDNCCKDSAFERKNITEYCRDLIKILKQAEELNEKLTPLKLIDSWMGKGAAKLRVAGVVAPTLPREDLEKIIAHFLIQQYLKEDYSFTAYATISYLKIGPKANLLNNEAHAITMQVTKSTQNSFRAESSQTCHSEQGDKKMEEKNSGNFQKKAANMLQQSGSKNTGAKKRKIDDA
Chain of Thyrotropin-releasing hormone receptor (Homo sapiens) (P34981 whole entry, looked up): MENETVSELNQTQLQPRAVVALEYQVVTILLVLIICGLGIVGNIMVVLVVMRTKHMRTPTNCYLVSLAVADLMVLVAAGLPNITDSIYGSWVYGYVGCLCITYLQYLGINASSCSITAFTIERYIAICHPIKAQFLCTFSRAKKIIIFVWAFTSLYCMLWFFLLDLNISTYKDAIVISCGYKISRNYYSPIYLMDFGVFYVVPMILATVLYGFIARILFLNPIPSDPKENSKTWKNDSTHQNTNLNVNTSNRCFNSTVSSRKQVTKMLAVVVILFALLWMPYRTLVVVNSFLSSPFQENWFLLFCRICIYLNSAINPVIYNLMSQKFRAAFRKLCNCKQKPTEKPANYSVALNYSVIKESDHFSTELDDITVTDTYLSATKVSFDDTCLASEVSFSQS
Chain of 3',5'-cyclic-AMP phosphodiesterase 4B (Homo sapiens) (Q07343 whole entry, looked up): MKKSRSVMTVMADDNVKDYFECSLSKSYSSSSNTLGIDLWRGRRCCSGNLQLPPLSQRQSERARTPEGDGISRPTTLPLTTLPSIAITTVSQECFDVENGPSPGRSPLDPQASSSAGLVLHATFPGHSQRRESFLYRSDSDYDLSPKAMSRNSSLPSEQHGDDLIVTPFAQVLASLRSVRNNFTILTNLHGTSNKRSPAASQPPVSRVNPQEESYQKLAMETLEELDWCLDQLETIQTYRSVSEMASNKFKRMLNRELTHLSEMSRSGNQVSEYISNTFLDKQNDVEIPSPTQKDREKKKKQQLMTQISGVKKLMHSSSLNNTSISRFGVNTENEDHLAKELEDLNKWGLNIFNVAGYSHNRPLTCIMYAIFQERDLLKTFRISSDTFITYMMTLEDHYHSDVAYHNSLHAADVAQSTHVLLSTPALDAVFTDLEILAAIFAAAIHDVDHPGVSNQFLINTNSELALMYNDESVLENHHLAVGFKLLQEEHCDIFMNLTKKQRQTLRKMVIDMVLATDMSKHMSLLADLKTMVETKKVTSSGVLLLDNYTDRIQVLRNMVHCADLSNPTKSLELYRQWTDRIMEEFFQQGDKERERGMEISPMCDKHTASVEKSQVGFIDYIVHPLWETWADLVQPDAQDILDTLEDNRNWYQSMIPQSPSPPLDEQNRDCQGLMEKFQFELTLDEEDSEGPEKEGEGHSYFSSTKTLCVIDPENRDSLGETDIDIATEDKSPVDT
Chain of Thyrotropin receptor (Homo sapiens) (P16473 whole entry, looked up): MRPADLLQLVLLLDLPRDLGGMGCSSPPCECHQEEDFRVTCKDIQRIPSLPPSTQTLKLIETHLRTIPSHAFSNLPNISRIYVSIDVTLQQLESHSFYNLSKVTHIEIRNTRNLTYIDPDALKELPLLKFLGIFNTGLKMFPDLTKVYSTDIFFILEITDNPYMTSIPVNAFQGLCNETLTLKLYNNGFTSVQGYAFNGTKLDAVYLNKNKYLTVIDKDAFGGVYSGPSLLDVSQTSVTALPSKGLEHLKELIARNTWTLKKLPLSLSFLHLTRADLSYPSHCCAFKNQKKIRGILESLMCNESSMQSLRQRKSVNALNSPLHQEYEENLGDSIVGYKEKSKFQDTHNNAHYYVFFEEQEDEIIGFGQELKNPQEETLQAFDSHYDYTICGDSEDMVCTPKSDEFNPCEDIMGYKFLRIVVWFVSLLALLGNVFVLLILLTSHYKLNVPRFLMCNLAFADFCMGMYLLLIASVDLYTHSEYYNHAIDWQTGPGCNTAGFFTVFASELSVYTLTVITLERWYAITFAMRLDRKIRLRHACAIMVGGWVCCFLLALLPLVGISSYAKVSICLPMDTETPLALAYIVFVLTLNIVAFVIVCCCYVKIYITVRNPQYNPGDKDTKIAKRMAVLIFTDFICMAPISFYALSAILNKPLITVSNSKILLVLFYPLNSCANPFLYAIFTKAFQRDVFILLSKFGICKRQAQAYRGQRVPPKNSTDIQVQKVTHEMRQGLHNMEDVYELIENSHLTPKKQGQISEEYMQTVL
Chain of Pyruvate kinase (Leishmania mexicana) (Q27686 2-499 E452W): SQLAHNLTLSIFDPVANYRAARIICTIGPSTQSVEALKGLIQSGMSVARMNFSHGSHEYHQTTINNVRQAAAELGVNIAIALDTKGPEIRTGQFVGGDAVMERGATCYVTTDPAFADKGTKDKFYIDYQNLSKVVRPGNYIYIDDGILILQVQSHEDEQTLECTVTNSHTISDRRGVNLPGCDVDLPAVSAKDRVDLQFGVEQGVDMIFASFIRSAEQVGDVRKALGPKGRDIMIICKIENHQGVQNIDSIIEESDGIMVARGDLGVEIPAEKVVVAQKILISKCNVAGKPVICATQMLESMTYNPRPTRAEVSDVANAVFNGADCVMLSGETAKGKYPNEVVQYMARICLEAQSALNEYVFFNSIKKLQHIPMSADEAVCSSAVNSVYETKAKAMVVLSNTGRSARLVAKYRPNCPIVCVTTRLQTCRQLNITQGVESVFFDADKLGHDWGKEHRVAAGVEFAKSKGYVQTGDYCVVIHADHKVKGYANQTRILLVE
Chain of Ferritin light chain (Equus caballus) (P02791 2-175 limits assumed): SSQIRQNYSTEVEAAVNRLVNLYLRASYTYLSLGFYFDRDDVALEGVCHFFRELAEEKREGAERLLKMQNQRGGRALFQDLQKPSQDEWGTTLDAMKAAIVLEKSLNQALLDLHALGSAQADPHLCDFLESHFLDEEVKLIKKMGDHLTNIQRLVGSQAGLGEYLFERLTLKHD
Chain of Galactokinase (Homo sapiens) (P51570 whole entry, looked up): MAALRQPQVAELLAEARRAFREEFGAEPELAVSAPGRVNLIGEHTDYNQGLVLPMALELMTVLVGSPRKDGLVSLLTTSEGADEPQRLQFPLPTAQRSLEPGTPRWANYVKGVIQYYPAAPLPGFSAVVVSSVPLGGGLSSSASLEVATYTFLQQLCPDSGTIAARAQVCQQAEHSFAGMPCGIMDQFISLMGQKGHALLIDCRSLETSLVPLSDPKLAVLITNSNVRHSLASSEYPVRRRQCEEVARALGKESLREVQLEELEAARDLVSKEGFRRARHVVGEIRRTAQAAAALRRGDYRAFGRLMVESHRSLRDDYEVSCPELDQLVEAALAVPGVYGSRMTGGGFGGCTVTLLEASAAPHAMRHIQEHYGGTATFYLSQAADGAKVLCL

Cn1cnc2c(NC3CCCC3)ncnc21
active: Potency [2] 12.6 µM
inactive: activity change, negative = inhibition [1] -18% | activity change, negative = inhibition [3] -0.777% | activity, negative = inhibition [4] 11.1% | Potency [5] > 46 µM | Potency [6] > 46 µM | Potency [7] | Potency [8] | outcome [9] | Potency [10] | Potency [11] | Potency [12] | Potency [13] | outcome [14] | activity change, negative = inhibition ([15]; at 57.5 µM (top of the series)) -0.311% | Potency [16] | Potency [17] | Potency [18] | Potency [19] | Potency [20] | Potency [21] | outcome [22] | Potency [23] | Potency [24] | Potency [25] | Potency [26] | Potency [27] | Potency [28] | outcome [29] | outcome [30] | activation [31] 0.875% | outcome [32] | outcome [33] | Potency [34] | Potency [35]
-21%: max response ([15]; measured here: lipid channel max response)
-17.7%: max response ([15]; measured here: cell count channel max response)

From PubChem BioAssay (NCATS)
